From PubChem BioAssay come the findings set out here.

Assay [1] relates to XIP peptide (Xip251-270) binding. Description: XIP fragment 251-270 binding compounds – biochemical, small-molecule microarray, fluorescence 635/667 nm, 0.1 µg/mL protein, primary screen (AID 1182). Particulars: fluorescent protein binding, 635 nm, higher = more signal, called active from +8 up or from −8 down.
In the next assay the test system is XIP peptide (Xip251-270). The assay is described as follows: compounds binding XIP fragment 251-270 – biochemical, small-molecule microarray, fluorescence 635/667 nm, 0.5 µg/mL protein, primary screen (AID 1183). Particulars: fluorescence 635 nm, higher = more signal.
Assay [2] in a line: blood-stage malaria parasite viability loss – strain 3D7, DAPI fluorescence, 100 nL, primary screen (AID 1184).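 Further: parasites grown inside human red blood cells in medium with human serum.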 Particulars: P. falciparum 3D7 growth, 3 d, higher = more signal.
The target in assay [3] is Homeobox protein Hox-A13 (Mus musculus) (UniProt Q62424). The assay is described as follows: disruptors of Hoxa13 oligonucleotide interaction – biochemical, fluorescence polarization, labeled oligonucleotide, primary screen (AID 1185). Particulars: Hoxa13:DNA binding, 15 min, higher = more signal, called active from +8 up or from −8 down.
Chain of Homeobox protein Hox-A13 (Mus musculus) (Q62424 whole entry, looked up): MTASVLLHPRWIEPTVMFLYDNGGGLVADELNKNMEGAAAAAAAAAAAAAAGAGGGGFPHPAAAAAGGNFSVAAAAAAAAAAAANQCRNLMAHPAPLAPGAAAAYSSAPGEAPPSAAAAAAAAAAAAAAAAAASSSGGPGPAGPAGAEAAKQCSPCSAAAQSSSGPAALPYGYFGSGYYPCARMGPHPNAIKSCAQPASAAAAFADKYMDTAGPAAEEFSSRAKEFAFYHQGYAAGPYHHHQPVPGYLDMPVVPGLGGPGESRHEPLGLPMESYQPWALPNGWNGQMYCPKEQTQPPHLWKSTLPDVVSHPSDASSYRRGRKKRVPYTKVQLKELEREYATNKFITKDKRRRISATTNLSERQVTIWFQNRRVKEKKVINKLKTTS

The source made the active and inactive calls.

As to `CC(C)=NOC[C@@H](O)[C@H]1O[C@@H]2OC(C)(C)O[C@@H]2[C@H]1O`, the composite z-score in assay [1] is 0.524 (inactive); with XIP peptide (Xip251-270) it was -0.122. Also, the z-score is 0.292 in assay [2] and 0.483 (inactive) in assay [3].
For `CCOC(=O)[C@H](CC(C)C)NC(=O)CCC1CC(OC(=O)NCc2ccc3c(c2)OCO3)CC2(CCCC(COC(=O)NCCc3ccccc3OC)O2)O1` (some centres not stated), the composite z-score in assay [1] is 0.677 (inactive); with XIP peptide (Xip251-270), 0.622. For the same molecule, the z-score is -1.88 in assay [2] and -3.78 (inactive) in assay [3].
For `CO[C@@H](C(C)C)[C@@H](C)C1OC(=O)CC1O` (some centres not stated) the same measures were 0.51 (inactive), 0.129, -1.69 and 0.186 (inactive).
On to `OC[C@H]1O[C@H](C#Cc2ccccc2)C=C[C@@H]1O`, for which the figures for the composite z-score (in assay [1]; in the assay with XIP peptide (Xip251-270)) were 0.0849 (inactive) and -0.105, respectively. Besides, the z-score is 0.223 in assay [2] and -2.53 (inactive) in assay [3].
Turning to `CCOC(=O)[C@H](Cc1ccccc1)NC(=O)CCC1CC(OC(=O)NCc2ccc3c(c2)OCO3)CC2(CCCC(COC(=O)NCCCN3CCCC3=O)O2)O1` (some centres not stated), the composite z-score in assay [1] was 0.112 (inactive); in the assay with XIP peptide (Xip251-270), 0.577. The z-score in assay [2] is -1.87; in assay [3], -3.13 (inactive).
For the molecule `COC(=O)[C@H](CCSC)NC(=O)CC=C[C@@H](C)CO`, the results for the composite z-score (in assay [1]; in the assay on XIP peptide (Xip251-270)) were -0.0999 (inactive) and 0.334, respectively. The z-score in assay [2] was -0.979; in assay [3] it was -0.265 (inactive).
With `O=C1C2=CC[C@H]3C(=O)N(Cc4ccccc4)C(=O)[C@H]3[C@H]2[C@H](O)[C@@H]2O[C@H]12`, the figures for the composite z-score (in assay [1]; in the assay with XIP peptide (Xip251-270)) were 0.409 (inactive) and -0.194, respectively. Moreover, the values for the z-score in assay [2] and in assay [3] were -0.116 and -5.55 (inactive), respectively.
On to `CON=C(C)CCN1CCCCc2nc(C)c(C)cc21`, for which the composite z-score in assay [1] is 0.0459 (inactive); with XIP peptide (Xip251-270), 0.49. Moreover, the z-score is 1.06 in assay [2] and -2.24 (inactive) in assay [3].
